In PubChem BioAssay AID1347426 (Functional Genomics Laboratory (NCATS/FGL), 2020):
Out of some 31,000 sequences screened, about 1,400 (4.5%) were called active.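 How the source made its calls: active means median seed-adjusted z-score above 1 or below -1; inactive means the rest.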 Only a selection was taken, and actives are over-represented in it overall.

Assay: Novel Modifiers of Survival Motor Neuron (SMN) Protein: Gene Identification via Genome-wide siRNA Screen;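 further: luminescence tracks full-length SMN protein made from the SMN2 reporter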
Details: HEK293T SMN2-luciferase reporter, siRNA knockdown, 72 h; actives lie on both sides
Method in brief: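 Steps: spot 1 pmol siRNA, add Lipofectamine RNAiMax in serum-free DMEM, seed HEK293T SMN2–luciferase reporter cells; incubate 72 h at 37 °C; add ONE-Glo; normalize luminescence to control siRNA, log10, MAD. Candidates: |MAD| > 1.0.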

Sequence | median seed-adjusted z-score
GAACUAAACUUGUUAAUGATT against TRIM36 | -0.262 (inactive)
GAAUCUGUCUUAGAUCUCATT against PRDM2 | 1.12 (active)
GCUCUCAUAUCAUUCCAUUTT against PPIL5 | 0 (inactive)
GCUACAACGGAAACAAUCATT against MSTN | -0.639 (inactive)
GGCCUAUCCUGAUUCUGAUTT against RND2 | -0.0613 (inactive)
GCACUGGACCAAUACAAGUTT against GPR84 | 0.285 (inactive)
CCACAAUAUCUCUAACAGATT against GUCY1A2 | -0.186 (inactive)
CGAGAUAACUACUUUCGGATT against RALB | -0.534 (inactive)
CAAUCGUCAUAAUGUCUAUTT against A2M | -1.96 (active)
GCAGUUCCCUUAGAGCUAGTT against MAP4 | 1.67 (active)
CUCUCUCUCGGAAUCUGAATT against POLR2L | -1.19 (active)
GGAGAGUGGUGAUCGGAUATT against MYOM3 | -0.012 (inactive)
GCUGUUACCUCGACGAGUATT against TSC2 | 1.11 (active)
GCUUCGAGGAGGGCAAGAATT against PRSS27 | 1.03 (active)
GAGGUAAUCUGGGUGCACATT against PARK7 | -0.357 (inactive)
GAACUUGACCAGUUAGACUTT against GTF3C3 | 0.21 (inactive)
GGAGAUGUAUUGGUGAGAATT against CYP3A5 | 0.0516 (inactive)
GAUAUUGAGCGGUUACAAATT against ATP7B | 0.0947 (inactive)
CCAAAACAGUGGAGAGAGATT against BIN3 | 0.16 (inactive)
GUGACCAUCUUGGACAUUATT against CELSR1 | -0.466 (inactive)
AGACGACGGCGAUGAGGAATT against RALY | 0 (inactive)
CGAGGACGAUGACUGCUUATT against LRP8 | -0.547 (inactive)
GUCUGAAUGUCGAAGAGAATT against G3BP1 | -0.593 (inactive)
GCGAGGCUGUUAACCCUUATT against PRKCQ | 0.692 (inactive)
GGAGAGUGCUACAAGGUGATT against COL6A2 | 0.0119 (inactive)
UGGUGACUCUCAUUUCGCATT against BCAP31 | 0.277 (inactive)
GCGUGUUCCCAAUAGUGUATT against OGT | 0.411 (inactive)

Sequence | median seed-adjusted z-score
GGCGAAAAAUUGCUACCGATT against PSMC2 | -1.96 (active)
GGGAUUCCAUUGACCAGAATT against PLCG2 | 0 (inactive)
GAGCUAUAGUAAUUGCUCUTT against MIF4GD | 0.373 (inactive)
GUUAUGCCUUUAUUAAUUUTT against SF3B4 | -2.56 (active)
GCAACAUAUGGGAAUUAGATT against MEIS1 | 0 (inactive)
AGAUUUAUCUUGAAGCUGATT against ARL4D | -0.523 (inactive)
GGAUCUAUAGUGAUUGUCATT against TFRC | 0.019 (inactive)
GUAAGGCAAAGACUCCCUATT against ZNF673 | 0.419 (inactive)
GUCUUGUAGAAAUCUCAGATT against RFC3 | 0.733 (inactive)
CCCUUAAUUUUGUAACAGATT against SLC7A6 | -0.0877 (inactive)
AGUGCAUGGUUGCAGCUGATT against RNF144A | -0.185 (inactive)
UGCCUUAUCUGGAAGCAAATT against ERMAP | -0.276 (inactive)
GCACCUAUAUUUACUACUUTT against TTC3 | -1.17 (active)
UGAAGAACCUGGACGCCAATT against CCL24 | 0 (inactive)
GGAUGUUAGUAAACUCUCUTT against PSMA4 | 0 (inactive)
CAUCAUCUAUGUAAGCCUATT against PRKD1 | -0.323 (inactive)
GGGCUGUGAUCUUGUCGAATT against AGMAT | -0.0269 (inactive)
CAUAGAUUCUGUACGGCAATT against MPP5 | 0.429 (inactive)
AGUCAGAGUUGAACAGGUATT against AREG | 0.104 (inactive)
GCAGUGAUCAUAAUUCUCATT against SLC7A1 | 0.445 (inactive)
GCAUAUGAUUUUAUGGUAATT against FBXW7 | 0 (inactive)
ACUCCAACCGUACCCUUUATT against PPT2 | 0.0334 (inactive)
CAGUCUGCCGAAGAAGUAATT against CDC2L1 | -1.14 (active)
GGAGUCAAGUGAAGCAGAATT against L3MBTL2 | -0.312 (inactive)
CGAUGUCUAGAGAACAGCATT against LAMB1 | 1.07 (active)
GGACUACAAAGUCGACCAATT against NDUFB10 | -0.39 (inactive)
GCAUCAGCAUGUCGGUGGATT against ARID3A | -1.11 (active)
